Compound activity from PubChem.
Sampled rows, rich in hits. Any-hit rate of the full collection: about 21%.
ClpP mod: qHTS Assay for Activators of ClpP; ATP-dependent Clp protease proteolytic subunit (Bacillus subtilis (strain 168)), P80244; purified B. subtilis ClpP, FRET peptide cleavage, 20 min; Potency, µM (highest dose often 57.5 µM), without a hit: at the top dose activity change, negative = active; 340,000 compounds, 1.9% hits; active = well fitted falling curve with a large enough effect; inconclusive = small, poorly fitted or top-dose-only effect; inactive = no such curve, though single readings can be large or run the other way; also: potency is read from the fitted curve at half-maximal effect; the source files actives as falling curves though it sought activators and does not explain the sign; nearly all actives have a fitted effect of over 65% in size
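Purified B. subtilis ClpP, 10 microg/mL final in Tris/HCl pH8 with KCl, BSA, glycerol and Tween-20, cleaved an Abz/nitrotyrosine-quenched decapeptide. Fluorescence (ex 320, em 430) was read at 0 and 20 min at room temperature. Delta was normalized to 5.8 microM ADEP and DMSO/no-enzyme controls.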
DRD3 agonist: qHTS of D3 Dopamine Receptor Agonist: qHTS. D(3) dopamine receptor (Homo sapiens), P35462. D3R DiscoveRx beta-arrestin cells, luminescence, 90 min. max activation, %. 410,000 compounds, 0.58% hits. AID 652048, 2013; in the data active = max activation above about 30%; also: 0% is about no effect
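Cells at 1500/well, incubated overnight, then treated with pinned compounds (dopamine as control) for 90 min at 37 degrees C. DiscoveRx reagent added for 30 - 60 minutes at room temperature; luminescence read.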
DRD3 antagonist: qHTS of D3 Dopamine Receptor Antagonist: qHTS | D(3) dopamine receptor (Homo sapiens), P35462 | D3R cells, DiscoveRx beta-arrestin luminescence, antagonist mode; hits give low values | max response, negative = inhibition, % | 360,000 compounds, 2.5% hits | AID 652054, 2013; in the data active = max response below about -50%; inconclusive = no clear call, values can overlap the other calls; also: % is scaled to controls: 0 for no effect and ±100 for the full control effect
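Cells expressing the human receptor were seeded at 1500 cells/well, incubated overnight at 37 degrees C in 5% CO2, then exposed to library compounds with dopamine controls for 90 minutes at 37 degrees C before luminescent detection.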
DT40 TDP1 no CPT: qHTS for Inhibitors of human tyrosyl-DNA phosphodiesterase 1 (TDP1): qHTS in cells in absence of CPT; 420,000 compounds, 15% hits; AID 686978, 2013; DT40 Tdp1-/- hTDP1 cells, no CPT, ATP luminescence, 48 h; Potency, µM (top dose mostly 46.2 µM), for the others: at the highest dose activity change, negative = growth inhibition, hits mostly inhibitors; also: potency is read from the fitted curve at half-maximal effect; % is scaled to controls: 0 for no effect and ±100 for the full control effect; nearly all actives have a fitted effect of over 55% in size
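Seeded 400 DT40-hTDP1 cells/well (vehicle DMSO, no 20 nM CPT); pinned compounds; ≥48 hr at 37 °C; CellTiter-Glo luminescence as viability measure.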
TDP1 cell CPT: qHTS for Inhibitors of human tyrosyl-DNA phosphodiesterase 1 (TDP1): qHTS in cells in presence of CPT | Potency, µM (series often up to 46.2 µM), for inactives: top-dose activity change, negative = growth inhibition, usual class: inhibitors | chicken DT40 Tdp1-/-;hTDP1 cells + 20 nM CPT, ATP luminescence, 48 h | 420,000 compounds, 12% hits; also: potency is read from the fitted curve at half-maximal effect; % is scaled to controls: 0 for no effect and ±100 for the full control effect; nearly all actives have a fitted effect of over 55% in size
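Cell growth measured by CellTiter-Glo luminescence after a minimum 48 h, 37 C compound exposure with 20 nM CPT in Tdp1-knockout DT40 cells stably expressing hTDP1, seeded 400/well; qHTS titration format.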
IL-1B inflam inh: qHTS for Inhibitors of Inflammasome Signaling: IL-1-beta AlphaLISA Primary Screen; THP-1 LPS/ATP IL-1B secretion, AlphaLISA, 16 h; hits give low values; activity change, % at 57.5 µM; 360,000 compounds, 4.7% hits; in the data active = activity change below about -50%; inconclusive = mostly about -30% to -49%; also: % is scaled to controls: 0 for no effect and ±100 for the full control effect
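Secreted IL-1B measured by AlphaLISA bead assay after 16 h compound exposure of THP-1 cells; compounds (final up to 57.5 uM) added 1 h before LPS (250 ng/mL) and ATP (1.25 mM) stimulation; lower signal means less secretion.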
* hit, by the source's call; i = inactive; ? = inconclusive; · = not tested or not shown; ! = not confirmed by another sample. Unless noted, calls follow the shape of the dose curve; as a rule, active = well fitted inhibition curve with a large enough effect; inconclusive = small, poorly fitted or top-dose-only effect; inactive = flat fitted curve, though single readings scatter.

SMILES	ClpP mod	DRD3 agonist	DRD3 antagonist	DT40 TDP1 no CPT	TDP1 cell CPT	IL-1B inflam inh
O=C(N/N=C\c1c(O)ccc2ccccc12)c1cncc(Br)c1	·	30	8	0.82µM*	1.6µM*	204
Cc1ccc(CNc2ccc3nnc(-c4ccccc4)n3n2)cc1	-6%	2	6	2.3µM*	3.7µM*	22
CCC(C)NC(=O)c1ccccc1NC(=O)C(C)N(c1ccccc1)S(C)(=O)=O (stereo not given)	-8%	2	7	-12%	-13%	-8
NC(=O)Cn1c(=O)n(CCCCCC(=O)NCc2ccccc2Cl)c(=O)c2sccc21	2%	-1	·	?	?	·
COc1ccc(C(=O)Oc2cc(-c3ccc(OC)c(OC)c3)cc(=O)c3c(C)oc(C)c23)cc1	0%	-10	·	18µM*	?	·
COc1ccc(C(C)C)cc1S(=O)(=O)n1cnc(C)c1	0%	7	-12	23µM*	16µM*	6
CCOc1ccc(NC(=O)C2C(c3ccccc3)C2(Cl)Cl)cc1 (stereo not given)	·	-14	-21	23µM*	?	-9
COc1cccc(/C=N/NC(=O)CNC(=O)c2ccco2)c1O	-5%	1	3	8.2µM*	6.5µM*	77
CCOC(=O)c1c(C)n(C)c2cc(Br)c(OC)cc12	·	2	4	-3%	-5%	14
CCN(CC)S(=O)(=O)c1ccc(N2CCCC2)c(NS(=O)(=O)c2ccc([N+](=O)[O-])cc2)c1	1%	-2	?	-28%	?	8
CCOc1ccccc1NC(=O)COC(=O)CN1C(=O)NC(C)(C)C1=O	-4%	0	17	1%	-16%	-7
CCCCCCn1c(CN2CCCCC2CC)nc2c1c(=O)n(C)c(=O)n2C (stereo not given)	-4%	0	-3	13µM*	23µM*	23
CCOC(=O)C1CCCN(C(=O)c2nn(-c3ccc(OC)cc3)c(=O)c3c2c2ccccc2n3C)C1 (stereo not given)	-7%	0	·	?	-28%	·
OCCC1CN(CC(c2ccccc2)c2ccccc2)CCN1C1CCCC1 (stereo not given)	·	-12	?	18µM*	?	-14
CCOc1ccc(-c2nonc2NC(=O)c2oc3cc(C)ccc3c2C)cc1OCC	0%	-1	·	-25%	-8%	·
CC(C)C[C@H]1CN([C@@H](Cc2ccc(O)cc2)CN2CCC[C@H]2CN2C(=O)C(=O)NC[C@@H]2Cc2ccccc2)C(=O)C(=O)N1CC1CCCCCC1	-3%	-5	-8	?	?	-82*
CN(C)CC(O)COC(c1ccc(Cl)cc1)c1ccc(Cl)cc1 (stereo not given)	·	-14	-6	21µM*	?	-79*
Cc1c(-c2ccccc2)[n+](=O)c2c(n1[O-])CCCCC2	-11%	-9	1	-10%	-10%	2
CCC(C(=O)Nc1cccc(C#N)c1)n1c(=O)c(-c2ccccc2NC(C)=O)nc2ccccc21 (stereo not given)	-12%	-13	·	13µM*	23µM*	·
COCC1CCN(C(=O)c2ccc3oc(C(C)C)nc3c2)C1 (stereo not given)	0%	1	0	3%	3%	0
CN(C)c1ccc(/C=C/c2cc(/C=C/c3ccc(N(C)C)cc3)c3ccccc3n2)cc1	2%	·	·	11µM*	?	·
CCn1c(N2CCN(C(=S)NCC(C)C)CC2)nc2ccccc21	1%	-7	-14	-22%	?	-54*
COc1cc(/C=C2/SC(N)=NC2=O)ccc1Oc1ccc([N+](=O)[O-])cc1[N+](=O)[O-]	1%	1	-2	2.9µM*	3.3µM*	8
O=c1ccc(-c2ccccc2)nn1Cc1ccc(Cl)cc1	-4%	2	16	16µM*	?	-27
COc1cccc(C(=O)N2CCC[C@H]2C(=O)N2CCC[C@H]2C(=O)N(C)Cc2ccccc2)c1	2%	4	8	3%	-11%	8
SMILES	ClpP mod	DRD3 agonist	DRD3 antagonist	DT40 TDP1 no CPT	TDP1 cell CPT	IL-1B inflam inh
O=C(CSc1cn(CC(=O)N2CCCC2)c2ccccc12)Nc1cc(C(F)(F)F)ccc1Cl	0%	12	·	?	18µM*	·
O=C(c1ccc(-n2ccnc2)cc1)N1CCCC(CO)(Cc2cccc(Cl)c2)C1 (stereo not given)	1%	9	7	?	4.6µM*	-1
CC(C)NC(=O)C1(C)Cc2c(-c3cccc(C(F)(F)F)c3)ccnc2O1 (stereo not given)	-4%	0	3	12µM*	18µM*	27
Cc1ccnc(SCCn2c(N3CCC(C)CC3)nc3c2c(=O)n(C)c(=O)n3C)n1	1%	5	25	23µM*	?	48
COc1ccc2c(C)cc(=O)oc2c1OCC(O)CN1CCOCC1 (stereo not given)	5%	-18	0	1%	-10%	22
Cc1ccc(-c2ccc(CN3C(C)C(=O)N(Cc4cn(CC5CCCCC5)nn4)CCS3(=O)=O)cc2)cc1 (stereo not given)	-2%	-9	0	16µM*	16µM*	?
CCC1Nc2ncnc(N3CCCCC3)c2N(Cc2ccc(Cl)cc2)C1=O (stereo not given)	1%	-19	-65*!	?	?	-6
CCC(C)Cn1c(/C=C/c2ccccc2)nc2ccccc21 (stereo not given)	4%	-14	·	9.2µM*	9.2µM*	·
Cc1ccc(S(=O)(=O)N2CCCc3cc(NC(=O)c4ccc(F)c(F)c4)ccc32)cc1	-11%	-4	·	?	?	·
Cc1ccc(Nc2cc(C)nc3nncn23)c(C)c1	-3%	6	·	?	?	·
COc1cc2cc(CNc3ccccc3)c(=O)n(CC(=O)Nc3cc(C)cc(C)c3)c2cc1OC	4%	-10	·	·	·	·
Cc1cc(C)cc(-n2ccnc2SCC(=O)Nc2nnc(C)s2)c1	0%	-7	·	3.3µM*	4.1µM*	·
N[C@H](C(=O)O)[C@H]1C[C@H]1C(=O)O	·	·	·	-26%	-26%	·
CCOc1cccc2sc(NC(=O)c3ccc(S(=O)(=O)N4CCCCC4)cc3)nc12	?	1	·	-6%	?	·
COc1ccc(CN2CCC(N(CCc3ccccc3)Cc3ccccc3)CC2)c(OC)c1	·	-12	-62*	23µM*	23µM*	-94*
Nc1ccc(S(=O)(=O)c2ccc(N)nc2)cc1	·	6	-13	2%	-4%	-5
O=C(CCc1nnc(CCCCc2ccccc2)o1)N1CCCC(O)C1 (stereo not given)	0%	-1	-5	16%	-3%	0
NC(=O)COc1ccc(/C=C2\C(=O)ON=C2c2ccccc2)cc1	1%	-3	-12	15µM*	16µM*	?
CCN(CC(=O)Nc1ccc2c(c1)OCCO2)C(=O)c1cccc(OCC(C)C)c1	-1%	3	21	?	-27%	i
